mHTT CaM bind: inhibitors of human mutant huntingtin-calmodulin interaction | actives 3.6% (n = 190,000) | inhibition, % at 15 µM | AlphaScreen His-mHTT/GST-CaM binding, luminescence;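 also: 0% = both proteins with DMSO and 100% = one protein alone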
Pf apPOL block: Pf-apPOL DNA polymerase inhibition | Recombinant Pf-apPOL, molecular beacon fluorescence, 1.5 h | inhibition, % at 10 µM | actives 0.25% (n = 210,000)
* = called active by the depositor; / = not tested or not shown. An excerpt weighted towards active compounds, which were near 3.6% of everything screened. Rule as the data show it: active = inhibition above about 50%; inactive = the rest.

SMILES	mHTT CaM bind	Pf apPOL block
O=C1CSC(c2ccccc2F)N1c1cccc(Cl)c1 (configuration not stated)	-14.0	-4.9
Cc1ccc(C2CC(C(F)(F)F)n3nc(C(=O)NCCc4ccccc4)cc3N2)cc1 (configuration not stated)	39.0	5.4
CNc1ccc(C(=O)Nc2nc3c(s2)CCCC3)cc1[N+](=O)[O-]	6.0	-3.0
O=C(CSc1nc2[nH]c(=O)cc(O)c2s1)NC1CCCC1	3.1	/
CCN1C(=O)c2ccc(C(=O)NC(C)c3ccccc3)cc2C1=O (configuration not stated)	0.5	-1.8
CC1=NN(c2ccccc2)C(=O)/C1=C/c1cccnc1	4.0	-3.2
CC(C)(C)c1ccc(C(=O)NN=Cc2cc(Cl)cc(Cl)c2O)cc1	/	-60.2
COc1cc(OC)c2c(-c3ccccc3)cc(=O)oc2c1C(CC(=O)N1CCOCC1)c1ccc(N(C)C)cc1 (configuration not stated)	66.2*	-4.4
Cc1cccc(OCC(=O)N2CCCC2c2nc(-c3cccc(Cl)c3)no2)c1 (configuration not stated)	78.4*	-5.1
COc1ccc(OC)c(C=C2SC(=S)N(C(C(=O)O)C(C)C)C2=O)c1 (configuration not stated)	51.1*	-38.5
NS(=O)(=O)c1ccc2c(c1)C1C=CCC1C(c1ccc([N+](=O)[O-])cc1)N2 (configuration not stated)	92.2*	4.2
CC1CCCC(NC(=O)C2c3ccccc3C(=O)N(C)C2c2cccs2)C1C (configuration not stated)	2.0	-0.1
OCCCNc1nc(-c2ccccc2Cl)c2cc(Br)ccc2n1	51.0*	-3.9
COCCn1cc2c3c(cccc31)CN(C(=O)COc1cccc(C)c1)CC2	34.6	-3.5
O=C(Cc1ccc(F)cc1)NCC(c1cccc2ccccc12)N1CCOCC1 (configuration not stated)	-4.4	-8.2
O=C(Nc1ccccc1F)C(NS(=O)(=O)c1cccs1)c1ccccc1 (configuration not stated)	3.0	-4.9
COc1c(C(=O)NC2CCCC2)sc2cccc(F)c12	-4.0	-1.3
Cc1ccc(C)c(C(=O)N2CCC(c3nc(CNC(=O)C4CC4)cs3)CC2)c1	9.4	0.8
CCOc1ccc(C(=O)Nc2ccc3sc(SC)nc3c2)cc1	-3.0	2.2
Cc1ccc(SCC(=O)Nc2ccc(F)cc2)cc1	/	-6.0
COc1ccc(-n2nc(C(=O)Nc3cc(Cl)ccc3OC)c3ccccc3c2=O)cc1	1.0	-4.5
COc1ccc(/C=C/c2nc3ccccc3[nH]2)cc1	-5.0	3.7
COc1ccc(NC(=O)Cn2c(-c3ccccc3F)nc3ccccc3c2=O)cc1OC	1.0	-0.6
CCOC(=O)c1cccc(NC(=O)N2CC(C)Oc3ccc(C)cc32)c1 (configuration not stated)	-1.4	-6.0
COC(=O)c1cnc2nc(C)ccc2c1Nc1ccc(Cl)cc1	62.0*	-8.1
SMILES	mHTT CaM bind	Pf apPOL block
CC(C)C12CN3CC(C(C)C)(CN(C1)C3c1cccs1)C2=O (configuration not stated)	-5.0	-1.1
COc1ccc(-c2cc3c(c4c2ccn4C)C2CCC3C2)cc1OC (configuration not stated)	73.9*	0.9
Cc1nc(Cn2cccc2C(=O)Nc2cccc(Cl)c2)no1	3.7	0.8
CC(=O)N1CCc2[nH]c3ccc(C(=O)N4CCOCC4)cc3c2C1	35.7	-0.8
CC1CCCCN1c1nc(Cl)nc(N2CCCCC2C)n1 (configuration not stated)	100.0*	8.0
Cc1ccc(CCNC(=O)c2ccc(N3C(=O)NC4CC3(C)Oc3ccccc34)cc2)cc1 (configuration not stated)	49.0	-6.0
CCOC(=O)c1c(-c2ccccc2)oc2c1cc(OC(=O)c1ccccc1OC)c1ccccc12	-8.4	2.2
N#CSC(CS(=O)(=O)c1ccccc1)c1ccccc1 (configuration not stated)	-10.4	-7.3
CN(C)C(C)(C)C#CC(O)(c1ccccc1)c1ccccc1	-5.1	-3.0
CCOC(=O)C1CCc2sc(NC(=O)c3n[nH]c4ccccc34)nc21 (configuration not stated)	97.5*	9.2
Cc1ccc(-c2csc(=Nc3ccccc3)n2CCCO)cc1	53.0*	-3.2
N#CC1=C(N)N(c2ccc(Br)cc2F)C2=C(C(=O)CCC2)C1c1cccs1 (configuration not stated)	54.0*	-0.3
CCCC1c2ccc(C)n2CCN1C(=O)Nc1ccc(C)c(F)c1 (configuration not stated)	10.2	4.1
O=[N+]([O-])c1ccc(N=Cc2cc3c(cc2[N+](=O)[O-])OCO3)cc1	2.0	-6.1
Cc1nc(C)c(-c2csc(Nc3cccc(C(=O)O)c3)n2)s1	19.4	5.3
COc1cc(OC)cc(C2=NC3(CCCC3)N(C(=O)c3cc(OC)c(OC)c(OC)c3)C2=S)c1	51.7*	-4.9
COc1cc(OC)c2ccc(=O)oc2c1C(CCN1CCCC1)c1ccc(N(C)C)cc1 (configuration not stated)	46.2	-0.1
O=C1OC(c2ccc(Cl)cc2)=C/C1=C/c1ccc(-c2ccccc2C(=O)O)o1	56.0*	-1.3
O=C(Cc1ccc(F)cc1)N1CCCC(c2ccnc(Nc3ccccc3)n2)C1 (configuration not stated)	96.2*	-5.2
Clc1ccc(Nc2nc(-c3cccnc3)cs2)cc1	-0.1	-2.7
Cc1ccc(C2=N/C(=C\c3ccc(I)cc3)C(=O)O2)cc1[N+](=O)[O-]	21.0	-5.3
Cc1ccc(NC(=O)c2cc(N3C(=O)C=CC3=O)ccc2Cl)cc1C	92.0*	-3.6
Cn1nc(C(=O)NCc2ccc(F)cc2)c2c1CCN(C(=O)c1ccc(F)cc1)C2	-6.3	-3.5
CC(=O)Nc1ccccc1/C=C/c1ccc2c(C)cc(C)c(O)c2n1	4.4	-5.3
Cc1ccc(C2CC(C(F)(F)F)n3nc(C(=O)N4CCc5ccccc5C4)cc3N2)cc1 (configuration not stated)	17.0	-1.6
SMILES	mHTT CaM bind	Pf apPOL block
CCCCNc1nc(SCC(=O)c2ccc(O)c(O)c2)nc2ccccc12	64.0*	-5.4
CCN(CC)CCNC(=O)CN1C(=O)/C(=C/c2cccc(Cl)c2)Sc2ccccc21	11.0	0.2
COC(=O)c1ccc(Oc2coc3c4c(ccc3c2=O)OCN(Cc2ccc(OC)cc2)C4)cc1	19.4	-18.3
COc1cccc(C(=O)Nc2nnc3ccccn23)c1	70.7*	-4.0
CCCN1C(=O)/C(=C\c2nc3ccccc3c(=O)n2-c2ccccc2[N+](=O)[O-])c2ccccc21	38.0	-15.9
O=C(/C=C/c1ccc(-c2ccccc2[N+](=O)[O-])o1)c1cc2ccccc2o1	76.6*	11.4
c1coc(CN2COc3cc4c(cc3C2)OCN(Cc2ccco2)C4)c1	3.0	/
CCCC1c2cccn2CCN1C(=O)Nc1cccc(F)c1 (configuration not stated)	25.7	-12.9
c1cncc(-c2n[nH]c(C3CCCN(Cc4ccoc4)C3)n2)c1 (configuration not stated)	-5.3	-7.1

Source: PubChem BioAssay (University of Kansas High Throughput Screening Laboratory)
